From ChEMBL document CHEMBL4513216, “Probing the Open Global Health Chemical Diversity Library for Multistage-Active Starting Points for Next-Generation Antimalarials” (ACS Infect Dis, 2020) come the findings set out here.

Molecules are shown by their SMILES. In all, about 69,000 compounds went through this assay and about 8,600 (12%) showed an effect of 50% or more. Shown is part of a subset that was picked to be rich in strong results.

The subject of the experiment is Plasmodium berghei. In words: Screen against P. berghei liver stage (PbLuc), transformed with Luciferase, at 10uM. It counts as functional, HepG2. The note with it: tested at 10 uM.
For the molecule `COc1ncccc1C(=O)N1CCCC(n2ccnc2)C1` (centres undefined), the INHIBITION is on record as -5%.

Regarding `O=C(NCCCO)NCCc1cc(F)ccc1F`, the INHIBITION was 22.6%. `CN(Cc1cccnc1)C(CO)c1cccc(Br)c1` (centres undefined): the INHIBITION was determined as 85.2%. In the case of `CCOCC(=O)N1CCC(Cc2nnc(SC)n2C)CC1`, the INHIBITION turned out to be 48%.

In the case of `CCn1ccnc1CN(C)C1CCCN(Cc2ccccc2F)C1` (centres undefined), the INHIBITION is recorded as -11.3%. To `O=C(NCC1(O)CCC1)c1c(O)cc(Cl)cc1Cl` belongs 31%.

`c1ccc(-c2nc(CN3CCCC3Cn3cccn3)no2)cc1` (centres undefined): the INHIBITION turned out to be 44.3%.

Consider `C[C@@H](CO)Nc1cc(-c2cn[nH]c2)ncn1`, for which the INHIBITION is 20.4%. To `CN(C)S(=O)(=O)CCCN1CCCC1c1noc(C2CC2)n1` (centres undefined) belongs -15.5%; to `Cn1cc(CN2C[C@H](N3CCOCC3)[C@@H]3OCCC[C@@H]32)cn1`, 54.1%; to `O=C(COc1ccccc1)NCCNC(=O)c1scnc1Cl`, 23.5%. To `Cc1ccc(C(=O)N2CCn3cc(CN4CCCCC4)nc3C2)o1` belongs 17.4%. To `CN(C)c1nc2c(c(N3CCc4ccccc4C3)n1)CCNC2` belongs 66.7%. With `OCCNc1cc(-c2ccncc2)ncn1`, the INHIBITION was determined as 47.1%. For `Cc1ccc(-c2nc(CN3CCN(S(=O)(=O)N(C)C)CC3)cs2)o1`, the INHIBITION was found to be 52.1%. With `CC(=O)N(Cc1noc(C)n1)C1CCN(Cc2ncc(C(C)C)o2)C1` (centres undefined), the INHIBITION is reported as 11.6%. To `COC(=O)CN(C)C1CCc2ccccc21` (centres undefined) belongs 20.1%. On to `Cc1c(C(=O)NC2CCCOc3cc(Cl)ccc32)cnn1C` (centres undefined), for which the INHIBITION is -25.8%. The result for `Cc1ccccc1NC(=O)Nc1c[nH]c(=O)[nH]c1=O` reads 35.7%; that for `Cc1ccc(CS(=O)(=O)N2Cc3c(CN(C)C)nn(C)c3C2)cc1`, 8.6%. As to `O=C(COC1CCCC1)NCCc1noc(-c2ccccn2)n1`, the INHIBITION is given as -13.1%. As for `Cc1csc2c(N3CCNC(C(=O)NCc4cccnc4)C3)ncnc12` (centres undefined), the INHIBITION was 16.9%.

Take `Cc1cnc(CN2CCOC(CNc3cccnn3)C2)cn1` (centres undefined): the INHIBITION amounted to 2.26%. Regarding `CN(C(=O)CSc1ncc[nH]1)C1CC1`, the INHIBITION turned out to be 53.9%.

Take `Cc1cc(NC(=O)N2CCCC2C(C)(C)O)c2ncccc2c1` (centres undefined): the INHIBITION is reported as 35.4%. To `CCOCC1CCN(C(=O)c2sc(C)cc2OC(F)F)CC1` belongs 0.325%; to `CCN1CCN(C(=O)NCc2cccc(-c3cnn(C)c3)c2)CC1`, 50.1%. `Cc1ccc(NC(=O)c2ncc(C(N)=O)cc2Cl)cc1F`: the INHIBITION was found to be -10.8%.

For `CCn1cc(CN2CCCN(C(=O)CCc3ccncc3)CC2)cn1`, the INHIBITION is recorded as 31%.

In the case of `CCS(=O)(=O)CCNC(=O)c1ccc(-c2ccc(C)cc2)cc1F`, the INHIBITION is on record as 8.47%. For `Cc1nc(N2CCCOC(Cn3cccn3)C2)c2sccc2n1` (centres undefined), the INHIBITION was 65.7%. As for `Cc1nc(CN(C)C2CCN(Cc3cnc(C)s3)C2)no1` (centres undefined), the INHIBITION was -29.8%. To `Cc1ccc(C(=O)NCC(C)Cn2cccn2)c(=O)[nH]1` (centres undefined) belongs 58.5%. To `O=C(CCc1ccccc1Cl)NS(=O)(=O)c1ccc2c(c1)OCCO2` belongs -19.265%.

Take `Cn1cc(CN2CCCC3(COCCN(c4cccnc4)C3)C2)cn1` (centres undefined): the INHIBITION was 32.2%. Consider `O=C(c1ccncn1)N1C[C@@H]2CN(Cc3cccnc3)CCO[C@@H]2C1`, for which the INHIBITION was 17.5%.

`Cc1ccc(CN2CCc3nnc(CN4CCCC4=O)n3CC2)s1`: the INHIBITION is recorded as 37.1%. Take `COc1ccc(C2=NOC(C(=O)N3CCCc4ccccc43)C2)cc1` (centres undefined): the INHIBITION stood at -20.6%. Turning to `Cc1ccccc1-n1cc(CNC(=O)CC2C(=O)NCCN2C)cn1` (centres undefined), the INHIBITION was 4.68%. To `COCc1cc(N2CCOC(c3ccc(Cl)cc3)C2)ncn1` (centres undefined) belongs 8.64%; to `O=C(CC1CCCC1)Nc1ccc(-n2cc(Br)cn2)nc1`, 24.8%. The result for `CCC[C@@H]1CN(S(=O)(=O)c2ccc(C)c(F)c2)C[C@H]1N(C)C` reads 37.8%. The result for `CCCc1nnc(N2CCC(N3CCCC3)CC2)o1` reads 79.8%.

For the molecule `O=C(c1ccoc1)N1CC[C@@H]2[C@H]1CCC(=O)N2c1ccccc1`, the INHIBITION amounted to 43.2%.

For `c1cc(CN2C[C@@H]3OCCN(CC4CC4)[C@@H]3C2)n[nH]1`, the INHIBITION is given as 59.3%. The result for `Cc1ccc(N2CC[C@H]3C[C@H](C(=O)NCc4ccco4)O[C@@H]3C2)cc1` reads 40.1%; that for `O=C1NCCN1C1CCN(Cc2coc(-c3ccc(F)cc3)n2)CC1`, 52.5%; that for `COc1c(C2CCCN2C(=O)c2c(C)noc2C(C)C)c(C)nn1C` (centres undefined), 35.9%. To `CN(C)C(C(=O)N1CCCC1)c1ccccc1F` (centres undefined) belongs 29.7%. With `Cc1cc(-c2cnc(N3CCCC(C)C3)nc2-c2cccnc2C)on1` (centres undefined), the INHIBITION is on record as 64.3%.

For the molecule `CC(C(=O)N1CCN(c2ccccc2)CC1)n1cc(Br)cn1` (centres undefined), the INHIBITION was -35.4%. The result for `O=c1cc(C2CCNCC2)nc(CCc2ccccn2)[nH]1` reads -0.273%; that for `COc1ccc(CCN2CCN(C(=O)c3scnc3C)CC2)cc1`, 25.3%; that for `Cc1nc(-n2cnnc2)ccc1-c1cccc2c1CCNC2`, 61.1%.

As to `CCc1cc(NCCCNS(C)(=O)=O)nc(-c2ccncc2)n1`, the INHIBITION is listed as 15.2%. For the molecule `Cc1oncc1C(=O)N1CCC2(CCN(Cc3cccnc3)C2=O)C1` (centres undefined), the INHIBITION is given as 5.41%. Turning to `Cc1cc(S(=O)(=O)N(C)CC(N)=O)ccc1Br`, the INHIBITION is reported as 34.6%. The result for `CC1=CC(C)(C)N(CN2C(=O)c3ccccc3C2=O)c2ccc(C)cc21` reads 67.4%; that for `COc1cc(F)cc2sc(NC(=O)COCC3CCCO3)nc12` (centres undefined), 16.1%.

For the molecule `COc1cccc(N2CCN(CCC(=O)NC3CCCCC3)CC2)c1`, the INHIBITION is 64.6%. With `Cn1ncc2ccc(C3CCCN(Cc4ccsc4)C3)nc21` (centres undefined), the INHIBITION worked out at 33.45%.

For the molecule `O=C(NC1CCN(c2ccc(-c3ccccc3F)nn2)C1)c1ccc[nH]1` (centres undefined), the INHIBITION was found to be 12.4%. To `Cc1noc(C)c1-c1cccc(C2CCCNC2)n1` (centres undefined) belongs -57.4%. The result for `COc1cc(-c2nc(CN(CCO)CCO)c(C)o2)ccc1F` reads 22.5%; that for `Cc1cc(C)n(-c2cncc(NCCNC(=O)c3cccnc3)n2)n1`, 31.9%. For `COc1ncc(C2(O)CCN(Cc3cc(F)cc(F)c3)CC2)c(OC)n1`, the INHIBITION is recorded as 39.7%. With `COc1c(CNC2CCCOc3ccccc32)c(C(C)C)nn1C` (centres undefined), the INHIBITION was found to be 15.3%. To `CCC(NC(=O)CCCN1CCCCC1)c1cn2cccnc2n1` (centres undefined) belongs 37.7%; to `COCCn1ccnc1C1CCCN(C(=O)CSc2nnc(C)o2)C1` (centres undefined), 20.9%. To `CN(Cc1ccncn1)C(=O)C1(Oc2ccc(Cl)cc2)CCNCC1` belongs 53.3%; to `Cc1noc(C)c1CN(C)c1ncnc2ccccc12`, 35.6%. To `O=C(c1cc2c(s1)CCN2C(=O)C1CC1)N1CCCC1` belongs 23.3%; to `COCC1CCN(C(=O)c2cn(Cc3ccccc3F)nn2)CC1`, 14.2%. Take `Cc1ncc(CC(=O)N2CCC(N3C[C@@H](C)O[C@@H](C)C3)CC2)c(=O)[nH]1`: the INHIBITION is given as 37.4%. Take `COCCCSc1ccc(NCc2cscn2)cc1`: the INHIBITION was 26.9%. The result for `Cc1ncsc1CN1C[C@@H]2CCCO[C@@H]2[C@H](Nc2ccccn2)C1` reads 34.2%. On to `CC(C)Cc1ccc(S(=O)(=O)Nc2ccc(=O)n(C)c2)cc1`, for which the INHIBITION turned out to be 88.5%. `COCc1cc(CNC(=O)c2cccc3c2OCC3)n[nH]1`: the INHIBITION was 14.6%. The result for `CSCCC(=O)N1CCCN(Cc2cnn(C(C)C)c2)CC1` reads 4.71%; that for `CCn1c(NCc2ccccc2)nc2c(C)nn(C)c2c1=O`, 33.3%; that for `CCc1nc(NS(=O)(=O)c2cc(C)cc(F)c2)no1`, 40.9%. In the case of `COCCNC(=O)CCNC(=O)c1ccc(N2CCC(C)=N2)cc1`, the INHIBITION is 40.2%. For `CC(C)n1cc(-c2c(C#N)c(N)nc3c2COCC3)cn1`, the INHIBITION was determined as 34.5%. To `CC(C)Oc1ncc(C(=O)N2CCc3ccc(O)cc3C2)cc1Cl` belongs 77.1%; to `CC(C)N(C)C(=O)c1ccc(Cl)c(NC(=O)CCN2C(=O)CCC2=O)c1`, 35.2%. To `CCn1nc(C)c2nc(C(C)C)nc(NCC(C)O)c21` (centres undefined) belongs -3.11%.

As for `Cc1cnn(CC2CN(CC(=O)Nc3cc(C)no3)CCO2)c1` (centres undefined), the INHIBITION came to -103.725%. The result for `Cc1cn(Cc2ccccc2)nc1N` reads 24.8%; that for `c1ccc(-n2ccc(CN3CCCCC3Cn3cncn3)n2)cc1` (centres undefined), -10.1%. To `CCN1CC[C@]2(CN(Cc3nccs3)C[C@H]2c2ccccc2)C1=O` belongs 13.7%; to `CC(C)c1cc(COCCC(=O)O)no1`, 44.1%; to `Cc1nnc(CN2CCN(CCOc3ccccc3C#N)CC2)n1C`, 21.2%. In the case of `C[C@H]1C[C@H]2CN(S(=O)(=O)c3ccc(F)cc3)CC[C@@H]2O1`, the INHIBITION is given as -1.12%. As for `Cn1c(=O)c2cc(C(=O)NCCOc3ccccc3)ccc2n(C)c1=O`, the INHIBITION is recorded as 33.7%. On to `OCCC1CN(c2ncnc3[nH]cnc23)CCN1Cc1cccs1` (centres undefined), for which the INHIBITION came to 53.7%. The result for `Cc1noc(CCCNC(=O)N2CCc3ccccc3C2CO)n1` (centres undefined) reads 14.4%. The result for `Cc1cnn(C2CCCN(C(=O)c3cc(-c4ccccc4C)n[nH]3)C2)c1` (centres undefined) reads 32%; that for `CC(C)CNC(=O)c1cn(-c2ccccn2)c(=O)c2ccccc12`, 13.9%; that for `CCc1nc(C)cc(N2CCN(C(=O)[C@@H]3C[C@H]4C=C[C@@H]3C4)CC2)n1`, -2.09%. Consider `CC(=O)N[C@@H]1CN(C(=O)c2cccc(C(F)(F)F)c2)C[C@H]1O`, for which the INHIBITION is reported as -4.1%. The result for `O=C(CCn1c(C(F)(F)F)cc2cccnc21)N1CCC(O)CC1` reads 29.2%; that for `Cc1cn2c(n1)CCC(NS(=O)(=O)c1cc(C)sc1C)C2` (centres undefined), 61.5%. The result for `Cc1cccc(-n2cc(CN3CCN(C)[C@@H]4CS(=O)(=O)C[C@@H]43)cn2)c1` reads 4.41%. In the case of `Cc1nc[nH]c1-c1nccn1CCN(C)S(C)(=O)=O`, the INHIBITION is listed as 8.86%. The result for `N#Cc1cccc(CN2C[C@H](NC(=O)C3CC3)[C@H]3OCCC[C@H]32)c1` reads 35.8%; that for `c1ccc(-c2nc3c(c(NCCCn4cncn4)n2)CCNCC3)nc1`, 57.3%. Consider `CS(=O)(=O)c1ccc(NC(=O)NCc2ccc3c(c2)CCC3)cn1`, for which the INHIBITION came out at 24%. For the molecule `COCCN1CCN(c2ncnc3nc(C)cc(C)c23)CC1`, the INHIBITION amounted to -14.1%. The result for `O=C(CCc1nnc(-c2ccccc2)o1)N1CCCC1c1ccc[nH]1` (centres undefined) reads -14.9%.
